A selection: hits, their analogues and other compounds. The true share with any hit is near 10%.
MmCpn inh: blocks the Methanococcus maripaludis chaperonin Mm-Cpn; 330,000 compounds, 0.031% hits; purified Mm-Cpn ATPase, ADP Transcreener TR-FRET; Potency, µM (highest dose often 76.9 µM), for inactives: at the top dose activity, negative = inhibition, actives largely listed as inhibitors; AID 504842; note: potency is the fitted concentration of half-maximal effect; nearly all actives have a fitted effect of over 80% in size
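ATP (10 uM final) was added to archaeal chaperonin (25 nM final) after 10 min exposure to test compound at 37°C; after 30 min further incubation, ADP was detected by competitive TR-FRET.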
Sfp inh: inhibitors of Bacillus subtilis Sfp phosphopantetheinyl transferase; Q9F4F7; Biochemical Sfp PPTase activity, qHTS; 310,000 compounds, 3.5% hits; Potency, µM, without a hit: largest response in the series, negative = inhibition, hits mostly inhibitors;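 note: the enzyme is Sfp with the accession as filed and its product quenches rhodamine fluorescence; potency is the fitted concentration of half-maximal effect; 0% = enzyme reaction without inhibitor and -100% = no enzyme wells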
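With Hepes-Na pH 7.6 buffer containing 10 mM MgCl2, Sfp (15 nM) modified BHQ-2-YbbR (12.5 uM) using rhodamine-CoA (5 uM). Two reads 30 minutes apart at 525/598 nm yielded each well's rate.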
CCT chaperon mod: modulators of cytosolic chaperonin (CCT/TRiC) activity; purified chaperonin ATPase assay, HTRF ADP detection, 30 min; activity change, % (test concentration not listed), hits read low; 360,000 compounds, 0.3% hits; in the data active = activity change below about -30%
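ATPase activity: ADP formed was measured by HTRF Transcreener (665/615 nm ratio) after 30 min at 37 deg C with 10 uM ATP. Compounds screened at one 76 uM concentration against 40 or 20 nM TRiC in Tris pH 7.4/KCl/MgCl2/DTT buffer.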
PLK1 PBD inh: inhibitors of human PLK1 polo-box domain binding; Plk1 PBD binding of FITC phosphopeptide, fluorescence polarization; Potency, µM, for inactives: max response, negative = inhibition, most hits filed as inhibitors; 360,000 compounds, 2.8% hits; AID 720504; note: potency is the fitted concentration of half-maximal effect; series mostly up to about 57 µM; nearly all actives have a fitted effect of over 65% in size
Target sequence (P53350 whole entry, looked up, the tested form may be a part): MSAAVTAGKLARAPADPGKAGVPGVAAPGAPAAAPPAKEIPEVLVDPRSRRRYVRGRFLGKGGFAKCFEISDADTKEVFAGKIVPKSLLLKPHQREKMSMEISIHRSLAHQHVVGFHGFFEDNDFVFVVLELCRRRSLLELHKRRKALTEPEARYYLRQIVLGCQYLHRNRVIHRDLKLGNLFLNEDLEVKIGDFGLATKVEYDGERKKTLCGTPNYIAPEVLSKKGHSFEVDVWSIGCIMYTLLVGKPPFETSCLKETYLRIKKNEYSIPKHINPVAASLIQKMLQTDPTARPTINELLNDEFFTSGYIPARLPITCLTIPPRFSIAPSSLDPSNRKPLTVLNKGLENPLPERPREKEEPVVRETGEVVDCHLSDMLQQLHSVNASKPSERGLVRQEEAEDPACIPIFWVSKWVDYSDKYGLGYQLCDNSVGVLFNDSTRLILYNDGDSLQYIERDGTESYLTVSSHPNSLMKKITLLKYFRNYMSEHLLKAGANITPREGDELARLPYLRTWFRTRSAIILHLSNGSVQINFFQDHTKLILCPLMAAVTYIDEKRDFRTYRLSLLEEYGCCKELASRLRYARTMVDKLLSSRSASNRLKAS
VDR inhibitor: blocks the human vitamin D receptor; P11473; AID 504847; Potency, µM, for the others: max response, negative = inhibition, hits mostly inhibitors; 400,000 compounds, 0.93% hits; VDR-SRC2-3 peptide fluorescence polarization, 2 h; note: potency is the fitted concentration of half-maximal effect
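VDR–SRC2-3 interaction, FP format. Cmpds 23 nl via pintool, brief spin, 2 h ambient incubation.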
G9a inh: blocks human histone lysine methyltransferase G9a; AID 504332; Q96KQ7; Potency, µM (titrated, usually from 102 µM), for inactives: at the top dose activity, negative = inhibition, usual class: inhibitors; 350,000 compounds, 8.8% hits; G9a H3K9 monomethylation, AlphaScreen, 2 h; note: potency is the fitted concentration of half-maximal effect; nearly all actives have a fitted effect of over 75% in size
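Readings reflect AlphaScreen signal from monomethyl-H3K9 antibody detection. HMT at 20 nM; substrate b-H3K9 500 nM; cofactor SAM 20 uM; 2 h RT reaction; compounds tested as titrations in qHTS with 15 min preincubation.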
* = called active by the depositor; u = inconclusive; x = no result given; ! = not active in a repeat; [ ] = remark or other dose. Unless noted, calls come from the whole dose curve; as a rule, active = well fitted curve in the direction sought with a large enough effect; inconclusive = small, poorly fitted or top-dose-only effect, or another doubt; inactive = no such curve, though single readings can be large; an effect the other way counts as inactive or inconclusive. Unless noted, % is set by controls: 0 for no effect and ±100 for the full control effect.

SMILES	MmCpn inh	Sfp inh	CCT chaperon mod	PLK1 PBD inh	VDR inhibitor	G9a inh
CCCC(C)NC(=O)c1cc(C(=O)OC)cc([N+](=O)[O-])c1 (stereo unspecified)	1%	-2%	0	-5%	-8%	-6%
CSCSC1=C(C#N)C(c2ccc(Cl)cc2)C(C(C)=O)=C(C)N1 (stereo unspecified)	-6%	10µM*	x	x	x	7.9µM*
CCC12CN3CC(CC)(CN(C1)C3c1ccc(OCc3ccccc3)cc1)C2=O (stereo unspecified)	x	x	x	x	1%	4%[59 µM]
Cc1ccc(S(=O)(=O)N2CCCCC2)cc1	1%	10%	2	3%	9%	-9%
C[N+](C)(C)CCC(=O)N1C/C(=C/c2ccccc2)C(=O)/C(=C\c2ccccc2)C1	x	x	0	-11%	79µM*	x
C#CCSc1nc(-c2cccs2)ccc1C#N	u	-9%	-6	-7%	0%	21%[12.7 µM]
COc1ccc(Cl)cc1NC(=O)NCCc1c(C)nn(C)c1C	x	x	x	x	4%	-2%[12.7 µM]
Cc1oc2c(c1C(=O)Nc1cccc(Br)c1)C1=NCCN1C=N2	x	x	x	x	5%	10%[59 µM]
COc1cc(S(=O)(=O)n2ccc(C)n2)ccc1Cl	1%	7%	-48*	-4%	6%	35%[59 µM]
CCOC(=O)c1cc(C#N)c(SCC(=O)Nc2ccc(C(C)=O)cc2)[nH]c1=O	0%	-2%	-1	-13%	-13%	u
O=C(CN1C(=O)S/C(=C\c2ccc(O)c([N+](=O)[O-])c2)C1=O)Nc1ccc(N2CCOCC2)cc1	1%	u	-1	u	-10%	-3%[0.501 µM]
Cc1cc(C)nc(SCC(=O)NN)n1	0%	-13%	0	-15%	-11%	22µM*
COC(=O)c1ccc(NC(=O)CN2CCCN(Cc3ccc(Cl)cc3)S2(=O)=O)cc1	x	x	x	x	1%	24%[59 µM]
O=C(Nc1c(C(=O)N2CCN(c3ccccc3F)CC2)oc2ccccc12)c1cccc(F)c1	x	x	x	x	8%	-15%[59 µM]
O=c1c(-c2cc(F)cc(F)c2)nc2cnc(N3CCNCC3)nc2n1Cc1cccs1	x	35µM*	x	x	44%	9%[12.7 µM]
COc1ccccc1-c1nccc(NCc2cccnc2)n1	x	u	x	x	u	-6%[0.501 µM]
O=C(c1ccco1)N1CCN(C2CC(=O)N(c3ccc(F)c(Cl)c3)C2=O)CC1 (stereo unspecified)	1%	10%	-1	-8%	-2%	28µM*
COc1ccccc1N1CCN(C(=O)c2cc(=O)c3ccc(C)cc3o2)CC1	-1%	-7%	0	-15%	0%	-6%[2.33 µM]
O=C(CSc1nc2cc(Cl)ccc2o1)Nc1ccc(N2CCOCC2)cc1	1%	7%	-3	-7%	-1%	-43%
Cn1c(=O)oc2cc(S(=O)(=O)NCc3ccccn3)ccc21	-1%	-13%	-1	-8%	3%	13µM*
CC(C)(C)NC(=O)C(c1ccncc1)N(Cc1ccco1)C(=O)c1ccc(-c2ccccc2)[nH]1 (stereo unspecified)	1%	-90%	2	-21%	71µM*	22µM*
COc1ccc(N2CCN(C(CNC(=O)c3cccs3)c3ccco3)CC2)cc1 (stereo unspecified)	0%	x	-2	-12%	-20%	45µM*
O=C(CC1Oc2ccccc2NC1=O)NCc1ccccc1 (stereo unspecified)	-1%	7%	-2	21µM*	u	7%
CCC(C)(C)n1nnnc1C(c1cc2cc(C)ccc2[nH]c1=O)N1CCCc2ccccc21 (stereo unspecified)	-2%	20µM*	0	-25%	7%	4%[12.7 µM]
CCOc1ccc(N)c(SSc2cc(OCC)ccc2N)c1	-3%	2.8µM*	-3	1.7µM*	10µM*	0.56µM*
SMILES	MmCpn inh	Sfp inh	CCT chaperon mod	PLK1 PBD inh	VDR inhibitor	G9a inh
COc1cccc(-c2ccc3c(N)c(C(=O)c4ccc(F)cc4)sc3n2)c1	x	x	x	x	-19%	2%[59 µM]
COc1ccc(N2CCN(S(=O)(=O)c3ccc(OC)cc3)CC2)cc1	-3%	4%	-1	u	3%	25µM*
CC(C)CCCCCCNC(=S)Nc1ccc(S(=O)(=O)N2CCOCC2)cc1	3%	31%	-2	u	-20%	0.89µM*
CCCOc1ccc(NCC(=O)Nc2ccc(C)cc2C)cc1	0%	-9%	0	-13%	12%	8.9µM*
COC1CCCCC1Nc1cc(C)cc(C)c1 (stereo unspecified)	0%	-8%	4	-4%	-5%	14µM*
O=C(CC1Sc2ncnn2C1=O)Nc1ccc(Cl)cc1 (stereo unspecified)	-29%	35µM*	-1	-22%	-4%	2.5µM*
Cc1cccc(C(=O)NNC(=O)c2cccc(C)c2)c1	1%	3%	-1	-9%	-14%	7%
O=C(CN1CCN(CC(=O)Nc2ccccc2C(F)(F)F)CC1)Nc1ccccc1F	-3%	5%	-3	-3%	-8%	32µM*
CCSc1n[nH]c(=S)s1	0%	-76%	-2	-9%	0%	1.4µM*
CCN1CCN(c2ccc(S(=O)(=O)N3CCCCC3)cc2NC(=O)c2cc3ccccc3o2)CC1	0%	x	-1	-6%	-13%	35µM*
Cc1ccn2c(Nc3ccc(C(C)C)cc3)c(-c3cccs3)nc2c1	x	x	x	x	-10%	u
Cn1c(N)nc2ccccc2c1=O	0%	14%	-1	1%	16%	-4%
N#CCSc1nc2[nH]ncc2c(=O)n1-c1ccccc1Br	-5%	u	-3	0%	u	7%[59 µM]
CC(=O)c1ccc(NC(=O)Nc2sc(NS(=O)(=O)c3ccccc3)nc2C)cc1	0%	u	0	-28%	-2%	x
CCOC(=O)c1c(NC(=O)c2cc(Cl)ccc2Cl)sc2c1CCCC2	x	x	x	x	-29%	6%[59 µM]

Screening results from PubChem.
